Measurements published in the supplement of paper PMC8728848.
About 410 targets per protein were measured; listed, in parts, are those with the strongest signals and a random draw of the rest.

Tests used:
Assay in all cases: glycan array binding signal (z-score within array); higher = stronger binding
Conditions in all cases: glycan notation: IUPAC condensed, linker removed
[1] = molecular target: Fuc(a1-2)Gal(b1-3)GalNAc(a1-3)[Fuc(a1-2)]Gal(b1-4)Glc
How it was run: (§1)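 Arrays were curated from the Consortium for Functional Glycomics database, 3228 in total, and kept only where the protein sequence was available. Binding is expressed as a within-array Z-score. This score was averaged across arrays of the same protein sequence at different concentrations or buffers and across linkers, and negative values can be read as non-binding.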

[2] = molecular target: Fuc(a1-2)Gal(b1-3)GalNAc(a1-3)[Fuc(a1-2)]Gal(b1-4)GlcNAc
How it was run: as §1

[3] = molecular target: Fuc(a1-2)Gal(b1-3)GlcNAc(b1-2)Man(a1-3)[Fuc(a1-2)Gal(b1-3)GlcNAc(b1-2)Man(a1-6)]Man(b1-4)GlcNAc(b1-4)GlcNAc
How it was run: as §1

[4] = molecular target: Fuc(a1-2)Gal(b1-4)Glc6S
How it was run: as §1

[5] = molecular target: Fuc(a1-2)Gal(b1-4)GlcNAc(b1-3)Gal(b1-4)GlcNAc(b1-3)Gal(b1-4)GlcNAc
How it was run: as §1

[6] = molecular target: Fuc(a1-2)Gal(b1-4)[Fuc(a1-3)]GlcNAc
How it was run: as §1

[7] = molecular target: Fuc(a1-2)[Gal(a1-3)]Gal(b1-4)GlcNAc
How it was run: as §1

[8] = molecular target: Fuc(a1-2)[Gal(a1-3)]Gal(b1-4)[Fuc(a1-3)]GlcNAc
How it was run: as §1

[9] = molecular target: Fuc(a1-2)[GalNAc(b1-3)]Gal
How it was run: as §1

[10] = molecular target: Fuc(b1-3)GlcNAc
How it was run: as §1

[11] = molecular target: Gal(a1-3)Gal(b1-4)[Fuc(a1-3)]GlcNAc
How it was run: as §1

[12] = molecular target: Gal(a1-4)Gal(b1-3)GlcNAc(b1-2)Man(a1-3)[Gal(a1-4)Gal(b1-3)GlcNAc(b1-2)Man(a1-6)]Man(b1-4)GlcNAc(b1-4)GlcNAc
How it was run: as §1

[13] = molecular target: Gal(a1-4)GlcNAc
How it was run: as §1

[14] = molecular target: Gal(b1-3)GalNAc(b1-3)Gal(a1-4)Gal(b1-4)Glc
How it was run: as §1

[15] = molecular target: Gal(b1-3)GlcNAc(b1-3)Gal(b1-4)Glc
How it was run: as §1

[16] = molecular target: Gal(b1-3)GlcNAc(b1-3)Gal(b1-4)GlcNAc(b1-6)[Gal(b1-3)GlcNAc(b1-3)]Gal(b1-4)Glc
How it was run: as §1

[17] = molecular target: Gal(b1-3)GlcNAc(b1-3)GalNAc
How it was run: as §1

[18] = molecular target: Gal(b1-3)[Fuc(a1-4)]GlcNAc(b1-2)Man(a1-3)[Gal(b1-3)[Fuc(a1-4)]GlcNAc(b1-2)Man(a1-6)]Man(b1-4)GlcNAc(b1-4)GlcNAc
How it was run: as §1

[19] = molecular target: Gal(b1-4)GlcNAc(b1-3)Gal(b1-4)[Fuc(a1-3)]GlcNAc(b1-3)Gal(b1-4)[Fuc(a1-3)]GlcNAc
How it was run: as §1

[20] = molecular target: Gal(b1-4)GlcNAc(b1-3)[GlcNAc(b1-6)]Gal(b1-4)GlcNAc
How it was run: as §1

[21] = molecular target: Gal3S(b1-3)[Fuc(a1-4)]GlcNAc
How it was run: as §1

[22] = molecular target: Gal3S(b1-4)Glc
How it was run: as §1

[23] = molecular target: Gal3S(b1-4)[Fuc(a1-3)]Glc
How it was run: as §1

[24] = molecular target: GlcA(b1-3)Gal
How it was run: as §1

[25] = molecular target: GlcNAc(a1-4)Gal(b1-4)GlcNAc(b1-3)Gal(b1-4)GlcNAc
How it was run: as §1

[26] = molecular target: GlcNAc(a1-4)Gal(b1-4)GlcNAc(b1-3)Gal(b1-4)[Fuc(a1-3)]GlcNAc(b1-3)Gal(b1-4)[Fuc(a1-3)]GlcNAc
How it was run: as §1

[27] = molecular target: GlcNAc(b1-3)Gal(b1-4)Glc
How it was run: as §1

[28] = molecular target: GlcNAc(b1-3)Gal(b1-4)GlcNAc
How it was run: as §1

[29] = molecular target: GlcNAc(b1-3)Gal(b1-4)GlcNAc(b1-3)Gal(b1-4)GlcNAc
How it was run: as §1

[30] = molecular target: GlcNAc(b1-4)GlcNAc(b1-4)GlcNAc
How it was run: as §1

B1: Ecp6 (Cladosporium fulvum), B3VBK9 (protein)
chain: MQSMILFAAALMGAAVNGFVLPRTDDPDCETKATDCGSTSNIKYTVVKGDTLTSIAKKFKSGICNIVSVNKLANPNLIELGATLIIPENCSNPDNKSCVSTPAEPTETCVPGLPGSYTIVSGDTLTNISQDFNITLDSLIAANTQIENPDAIDVGQIITVPVCPSSQCEAVGTYNIVAGDLFVDLAATYHTTIGQIKALNNNVNPSKLKVGQQIILPQDCKNVTTAVA
glycan array binding signal (z-score) [1]: -0.099 | glycan array binding signal (z-score) [2]: -0.099 | glycan array binding signal (z-score) [3]: -0.096 | glycan array binding signal (z-score) [4]: -0.062 | glycan array binding signal (z-score) [5]: -0.082 | glycan array binding signal (z-score) [6]: -0.078 | glycan array binding signal (z-score) [7]: -0.078 | glycan array binding signal (z-score) [8]: -0.021 | glycan array binding signal (z-score) [9]: -0.077 | glycan array binding signal (z-score) [10]: -0.083 | glycan array binding signal (z-score) [11]: -0.102 | glycan array binding signal (z-score) [12]: -0.099 | glycan array binding signal (z-score) [13]: -0.102 | glycan array binding signal (z-score) [14]: -0.064 | glycan array binding signal (z-score) [15]: -0.076 | glycan array binding signal (z-score) [16]: -0.107 | glycan array binding signal (z-score) [17]: -0.089 | glycan array binding signal (z-score) [18]: -0.039 | glycan array binding signal (z-score) [19]: -0.036 | glycan array binding signal (z-score) [20]: -0.096 | glycan array binding signal (z-score) [21]: -0.074 | glycan array binding signal (z-score) [22]: -0.098 | glycan array binding signal (z-score) [23]: -0.084 | glycan array binding signal (z-score) [24]: -0.089 | glycan array binding signal (z-score) [25]: -0.091 | glycan array binding signal (z-score) [26]: -0.002 | glycan array binding signal (z-score) [27]: -0.094 | glycan array binding signal (z-score) [28]: -0.1 | glycan array binding signal (z-score) [29]: -0.075 | glycan array binding signal (z-score) [30]: 10.3
